GALR2 agonist = activates the human galanin receptor 2 | O43603 | GALR2-expressing cells, agonist activation read-out | activation, % (test concentration not listed) | 140,000 compounds, 0.48% hits | AID 803; in the data active = activation above about 5%, passing the limit was not always enough;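 note: 0% = vehicle buffer wells and 100% = reference agonist at full effect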
S1P2 blocker = blocks the human S1P2 receptor; O95136; cell-based S1P2 antagonist assay, inhibition at 5 uM; inhibition, % at 5 µM; 97,000 compounds, 0.21% hits; in the data active = inhibition above about 45%;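 note: CRE beta-lactamase reporter cells expressing human S1P2 stimulated with S1P; 0% = agonist at EC80 alone and 100% = agonist plus reference antagonist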
Target sequence (O95136 whole entry, looked up): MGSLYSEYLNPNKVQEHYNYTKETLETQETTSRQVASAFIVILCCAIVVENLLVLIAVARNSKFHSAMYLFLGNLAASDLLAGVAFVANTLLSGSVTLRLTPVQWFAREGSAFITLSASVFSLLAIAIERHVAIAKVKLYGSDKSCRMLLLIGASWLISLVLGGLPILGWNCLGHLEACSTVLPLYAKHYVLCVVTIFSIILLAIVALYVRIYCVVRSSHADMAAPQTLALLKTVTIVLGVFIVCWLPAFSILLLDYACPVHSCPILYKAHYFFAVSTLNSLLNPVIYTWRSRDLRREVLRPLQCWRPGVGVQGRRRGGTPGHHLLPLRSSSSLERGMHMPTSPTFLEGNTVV
GALR2 blocker = blocks the human galanin receptor 2; O43603; GALR2-expressing cells, antagonist mode; inhibition, % at 4 µM; 140,000 compounds, 0.39% hits; AID 828; in the data active = inhibition above about 27%;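 note: cells stimulated with galanin 1-16 at roughly its EC80; 0% = agonist challenge control and 100% = basal control without agonist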
S1P2 ag = agonists of human S1P2 receptor; O95136; S1P2-expressing cell line, agonist reporter read-out; activation, % at 4.5 µM; 97,000 compounds, 0.46% hits; AID 729; in the data active = activation above about 16%;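 note: 0% = vehicle low control and 100% = maximal reference agonist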
GALR2 agon conf = confirmation of human galanin receptor 2 (GALR2) agonists | 460 compounds, 10% hits | AID 864 | activation, % at 5.6 µM | shares compounds with GALR2 agonist | GALR2-expressing cells, agonist activation; in the data active = activation above about 8.4%;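 note: 0% = buffer-only vehicle wells and 100% = full reference agonist response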
BLA act counter = activates beta-lactamase reporter in GALR2 agonist counterscreen; shares compounds with GALR2 agonist; activation, % at 5.6 µM; AID 865; CHO NFAT-bla reporter, beta-lactamase FRET activation; 460 compounds, 10% hits;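 active = activation above the screen-wide mean activation plus 3 SD, cut at about 8% in these data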;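 note: 0% = DMSO with PBS wells and 100% = thapsigargin positive control wells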
The depositor's hits bear a star; x = no result given. The list is not random: actives were taken first. Their share in the collection is about 1.1%.

SMILES	GALR2 agonist	S1P2 blocker	GALR2 blocker	S1P2 ag	GALR2 agon conf	BLA act counter
CC(C)CCOC(=O)C1[C@H]2C(=O)N(Cc3cccs3)C[C@]23C=C[C@H]1O3 (stereo partly specified)	-1.2	1.4	8.2	-6.5	x	x
O=C(Cc1ccccc1)NC(=S)Nc1cc(C(F)(F)F)ccc1Cl	8.4*	1.1	-14.1	-5.0	6.3	8.0
CC(C)N(C1=N/C(=C\c2ccco2)C(=O)N1c1ccccc1)C(C)C	8.7	-20.1	3.9	14.2	6.2	9.2*
N=c1c2c(-c3ccccc3)c(-c3ccccc3)n(Cc3ccccc3)c2ncn1CCCn1ccnc1	3.0	15.6	5.7	-2.6	x	x
CC(Sc1nncs1)C(=O)Nc1ccc(Cl)cn1 (stereo unspecified)	0.8	x	-8.2	x	x	x
O=C(NC(=O)c1cccc(OC(F)(F)C(F)F)c1)OC1CCS(=O)(=O)C1 (stereo unspecified)	5.7*	x	-120.1	x	x	x
Cc1ccccc1OCCOc1ccccc1C=C(C#N)C#N	0.2	x	17.1	x	x	x
COc1ccc2cc(C(c3nnnn3C3CCCC3)N3CCCCCC3)c3nnnn3c2c1 (stereo unspecified)	-2.2	6.2	8.0	-6.0	x	x
COc1ccc(C2CC(c3cccs3)=NN2c2ccc(C=O)cc2)cc1 (stereo unspecified)	28.6*	x	6.4	x	14.7*	31.6*
O=C(CC12CC3CC(CC(C3)C1)C2)Nc1cccc2ncccc12	23.2*	-6.6	-7.7	-2.7	-0.5	-1.1
Cc1cccc(S(=O)(=O)c2c(N)n(-c3ccccc3)c3nc4ccccc4nc23)c1	0.2	x	6.9	x	x	x
O=C(N/N=C/c1cc(Cl)cc([N+](=O)[O-])c1O)NC12CC3CC(CC(C3)C1)C2	20.7*	x	-0.4	x	-0.9	-2.9
COc1ccc(C2CC(c3ccccc3)=NN2c2ccc(/C=N/NC(=O)c3ccncc3)cc2)cc1 (stereo unspecified)	16.7*	22.0	24.2	8.5	2.2	1.1
COCC(C)NC(=O)COc1ccc(Cl)cc1Cl (stereo unspecified)	10.4	8.0	-7.1	-11.4	-0.7	-2.3
COc1ccc(N(CC(=O)N/N=C/c2cc3ccc(OC)cc3nc2Cl)S(=O)(=O)c2ccccc2)cc1	-1.1	x	4.1	x	x	x
N#CC1=C(N)SC(N)=C(C#N)C1CCC1CCCCC1	-0.3	-10.2	-8.2	0.9	x	x
Cn1cc(C(=O)N2CCN(C(=O)c3ccco3)CC2)c2c3ccccc3n(C)c2c1=O	-0.6	-1.5	-8.8	-1.7	x	x
CCN(CC)c1ncn(Cc2c(Cl)cccc2Cl)c2ncnc1-2	-0.5	-33.8	-7.4	18.3*	x	x
COC(=O)CCS(=O)(=O)c1nc(-c2ccccc2)cc(C(F)(F)F)n1	10.8	-10.6	8.3	-2.3	0.0	1.6
CCCCC(=O)Nc1cccc(NC(=O)c2ccc(Br)o2)c1	9.0	11.2	5.6	-1.9	-0.6	-1.8
CC(=O)Nc1ccc2[nH]c(C)c(CC=C(Cl)Cl)c(=O)c2c1	14.2*	-16.7	7.0	-1.6	-1.4	-3.5
O=C1c2cccc3cccc(c23)C(=O)N1c1nccs1	-1.4	11.8	-14.5	0.0	x	x
CCOC(=O)C1CCN(S(=O)(=O)c2cccc(-c3cn4cccc(C)c4n3)c2)CC1	-1.1	-7.1	9.9	-0.6	x	x
C(=C\c1ccco1)/C1=NN(c2ccccc2)C(c2ccco2)C1 (stereo unspecified)	72.3*	x	16.8	x	27.4*	38.8*
CC(=O)c1cc2c(cc1NC(=O)CN1CCCCCCC1)OCO2	0.7	-13.2	1.0	-5.7	x	x
SMILES	GALR2 agonist	S1P2 blocker	GALR2 blocker	S1P2 ag	GALR2 agon conf	BLA act counter
CCCCCOc1ccc(CSC(=N)N)cc1[N+](=O)[O-]	1.9	13.9	-15.9	2.1	x	x
CCN1CCN(Cc2cc(=O)oc3cc(C)cc(C)c23)CC1	-0.1	-5.5	3.6	-4.1	x	x
COc1ccc(C2CC(c3cccs3)=NN2C(=O)c2ccc(Br)o2)cc1 (stereo unspecified)	0.6	x	-4.1	x	x	x
C=CCn1c(SCC(=O)Nc2ncc(Cc3cc(C(F)(F)F)ccc3Cl)s2)nnc1-c1ccncc1	-1.0	-2.6	-20.6	-0.6	x	x
COCCCNC(=O)c1c(N)n(-c2cccc(S(N)(=O)=O)c2)c2nc3ccccc3nc12	3.2	-14.8	-0.1	11.4	x	x
CS(=O)(=O)N(CC(=O)NC1CC1)C1CCCCC1	-1.3	x	0.0	x	x	x
CC(=O)c1cccc(N(CC(=O)O)S(C)(=O)=O)c1	-1.7	-4.3	-9.4	-11.1	x	x
Cc1nn(-c2nc3ccccc3s2)c(N)c1-c1ccc(Cl)cc1	-1.7	31.0	0.0	-0.6	x	x
CCOC(=O)c1c(C#N)c(SCC(=O)Nc2ccc(OC)cc2)nc2c1CN(CC)CC2	67.2*	4.0	-1.3	-2.5	0.5	-0.6
CCC(C)NC(=S)NNC(=O)c1ccc(C(C)(C)C)cc1 (stereo unspecified)	-2.4	2.5	6.2	-3.4	x	x
COc1ccc(NC(=O)COc2ccccc2)c(OC)c1	16.1*	4.6	2.1	-2.7	-0.6	-2.7
COc1ccc(C(=O)/C=C/c2cn(CN3CCN(C)CC3)c3ccccc23)cc1	5.7	14.4	8.9	2.1	x	x
Cc1ccc(Oc2ccc(S(=O)(=O)N3CCOCC3)cc2C(N)=O)c(-n2nc3ccccc3n2)c1	0.3	18.3	-0.9	0.8	x	x
CCOC(=O)C1(C)/C(=N/Nc2ccccc2Cl)C(=O)C(=O)N1c1ccccc1 (stereo unspecified)	-1.7	9.5	13.9	-8.3	x	x
O=C(NC12CC3CC(CC(C3)C1)C2)C12CC3CC(C1)CC(n1cnc(Cl)n1)(C3)C2	-1.4	12.4	2.9	-4.0	x	x
O=C(Nc1ccccc1-c1nnn(CC(=O)N2CCCc3ccccc32)n1)c1ccc(Cl)cc1	27.7*	-15.8	5.3	-2.6	-0.6	-1.6
O=C(NCCN1CCN(Cc2ccccc2)CC1)C1CC(=O)N(C2CCCC2)C1 (stereo unspecified)	-1.1	0.8	-8.1	-0.9	x	x
CCOC(=O)c1ccc(-c2ccc(/C=C(\C#N)C(=O)NCc3cccs3)o2)cc1	9.3*	x	0.0	x	9.4*	8.7*
CCOCCCNC(=O)C1CC(=O)N(C2CCCC2)C1 (stereo unspecified)	27.9*	-11.0	-13.0	-1.1	-1.0	-2.8
CCOc1ccc(C(=O)/C=C/c2cn(CN3CCN(C)CC3)c3ccccc23)cc1	12.0*	9.7	11.7	4.3	1.9	3.6
Cc1cc(C)c(NC(=O)/C(=C/c2ccccc2)c2ccccc2)c(C)c1	-1.6	x	-1.4	x	x	x
COc1ccc(Cc2nc(C(=O)Nc3ccc(OC)cc3)cs2)cc1	26.7*	-0.3	-4.6	-6.0	-1.7	-4.1
CC1CN(C2CCN(S(=O)(=O)c3ccccc3)CC2)CC(C)O1 (stereo unspecified)	-0.6	-17.6	-6.0	0.6	x	x
Fc1ccc(NCc2cccnc2)cc1	36.4*	-21.9	-13.9	3.8	-0.8	-0.9
COCCCNC(=O)c1cn(CC(C)C)c(=O)c2c1c1ccccc1n2C	19.9*	-5.0	-5.5	-5.5	-0.4	-2.8
